Inconclusive results are not listed. Active and inactive are the calls of the source. Calls come from the whole dose curve; as a rule, active = well fitted inhibition curve with a large enough effect; inconclusive = small, poorly fitted or top-dose-only effect, or effect the other way; inactive = no such curve, though single readings can be large or run the other way.
Experiment: High Content Imaging Cell-Based qHTS for Inhibitors of the mTORC1 Signaling Pathway in MEF Cells (AID 2667);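 for activity change, negative = inhibition: Tsc2-/- p53-/- MEFs stably re-expressing wild-type Tsc2 exposed 24 h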
Details: series mostly up to 38.3 µM; activity change, negative = inhibition: at the top concentration
Excerpt: NIH Molecular Libraries Probe Production Centers Network [MLPCN]
NIH Chemical Genomics Center [NCGC]
Assay Submitter (PI): Blenis, John; Hoffman, Greg; Harvard University
NCGC Assay Overview: The mammalian target of rapamycin (mTOR) is an intracellular serine/threonine kinase Aberrant regulation of mTOR signaling plays a causative role in a number of human diseases, including cancer, benign tumors such as lymphangioleiomyomatosis (LAM) and Tuberous Sclerosis Complex (TSC), and metabolic diseases such as diabetes and obesity. This project aims to identify inhibitors of ribosomal protein S6 (rpS6) phosphorylation. The phosphorylation of rpS6 is a key event downstream of mTOR activation. The assay uses a phospho-specific antibody of phospho-rpS6 to detect inhibitors of mTOR activation. Mutations in the Tsc1 and Tsc2 genes are the underlying genetic lesions responsible for TSC, causing constitutive activation of the mTORC1 pathway and leading to profound effects on cell metabolism. Aberrant metabolism in cancer has recently received significant attention as a target to develop therapeutic agents in the treatment of cancer.1 As Tsc2-/- cells have lost the ability to respond to energy and growth factor deprivation, these cells are unable to properly down regulate cellular biosynthetic processes in response to metabolic stress, and are thus extremely sensitive to glucose deprivation-induced death.2 A central goal of this project is to explore the unique cell survival and metabolic properties of cells with Tsc1 or Tsc2 by screening for compounds that selectively target the Tsc2-/- MEFs by screening both Tsc2-/- and WT MEF cell lines. We hope to better understand these aspects of TSC physiology in order to exploit them for therapeutic benefit.
NCGC IN Cell Assay Protocol:
For quantitative high throughput analysis of mTORC1 signaling, we developed a cell-based assay for immuno-fluorescence based detection of rpS6 phosphorylation on the Acumen Explorer that will be used a platform for the primary small molecule screen. Mouse embryonic fibroblasts (MEFs) are cultured in 1536-well plates using DMEM + 10% FBS. Twenty-four hrs after plating, test compounds (solubilized in DMSO) are delivered and incubated with the cells for 24 hrs at 37 degree Celsius. Following the incubation, media with compound is aspirated and the cells are fixed in 4% paraformaldehyde (PFA) containing PBS + 0.2% TX-100. Next, PFA is aspirated, cells are washed two times with PBS plus 0.2% TX-100 and the cells are blocked for 1 hr at room temperature (blocking buffer: LiCOR Blocking Buffer plus 0.2% TX-100). This is followed by aspiration and staining with Alexa-488 conjugated-phospho-rpS6 Ser235/236 antibody for 2 hours at room temperature (Cell Signaling Technology # 4803, 1:50 dilution in blocking buffer). Cells are washed two times with PBS plus 0.2% TX-100, and stained with 10 uM propidium iodide (PI) for 20-25 minutes for cell number measurement (1:500 dilution of Hoescht staining is also added for IN Cell imaging). Active wells which are selected (based on Acumen results) are imaged on the IN Cell 1000 (GE Healthcare) using the D360/40X and HQ480/40X excitation filters for the Hoechst and Alexa-488 cytoplasmic stains, respectively. The fluorescence emission filters used were HQ460/40M and HQ535/50M for the Hoechst and Alexa-488 cytoplasmic stains, respectively. The normalized phospho-S6 staining is calculated as the ratio of […] for the single concentration rapamycin control ([…] nM) and DMSO columns. […] Inhibition of the pathway is defined based on the normalized phospho-S6 intensity in rapamycin treated cells. Each treatment is reported as the % positive cells in the well, where thresholds are defined by selecting wells with the highest and lowest signal and differentiating between the % non-active and % active populations. […]
Potency is the fitted concentration of half-maximal effect.

Row | SMILES | activity change, negative = inhibition | Potency
1 | O=c1[nH]c2ccccc2n1CCCN1CCC(n2c(=O)[nH]c3cc(Cl)ccc32)CC1 | -100% (inactive) | 
2 | C[C@@H]1O[C@@H](O[C@H]2C[C@@H](O)[C@]3(CO)[C@H]4[C@H](O)C[C@]5(C)[C@@H](C6=CC(=O)OC6)CC[C@]5(O)[C@@H]4CC[C@]3(O)C2)[C@H](O)[C@H](O)[C@H]1O | -100% (inactive) | 
3 | CC(=O)[C@H]1CC[C@H]2[C@@H]3CC[C@H]4C[C@](C)(O)CC[C@]4(C)[C@H]3CC[C@]12C | -100% (inactive) | 
4 | C=C(C)[C@H]1Cc2c(ccc3c2O[C@@H]2COc4cc(OC)c(OC)cc4[C@@H]2C3=O)O1 |  | 0.0465 µM (active)
5 | N#CC(C#N)=Cc1ccc(O)c(O)c1 | -100% (inactive) | 
6 | CN1C[C@H](CNC(=O)OCc2ccccc2)C[C@@H]2c3cccc4c3c(cn4C)C[C@H]21 | -100% (inactive) | 
7 | c1ccc(C2CC2)c(OCC2=NCCN2)c1 | -100% (inactive) | 
8 | O=C1NCN(c2ccccc2)C12CCN(CC1COc3ccccc3O1)CC2 (stereo not given) | -100% (inactive) | 
9 | Nc1ccncc1 | -100% (inactive) | 
10 | CNCC(O)c1ccc(O)cc1 (stereo not given) | -100% (inactive) | 
11 | NCC1(CC(=O)O)CCCCC1 | -100% (inactive) | 
12 | CN(C)C(=O)C(CCN1CCC(O)(c2ccc(Cl)cc2)CC1)(c1ccccc1)c1ccccc1 |  | 18.5 µM (active)
13 | O=c1[nH]c2ccccc2n1C1CCN(CCCC(c2ccc(F)cc2)c2ccc(F)cc2)CC1 |  | 16.5 µM (active)
14 | CCCC(C)(COC(N)=O)COC(=O)NC(C)C (stereo not given) | -100% (inactive) | 
15 | Cc1cc2c(C(C)C)c(O)c(O)c(C=O)c2c(O)c1-c1c(C)cc2c(C(C)C)c(O)c(O)c(C=O)c2c1O |  | 14.7 µM (active)
16 | Cc1cccc(C)c1NC(=O)CN1CCCC1=O | -100% (inactive) | 
17 | CC[C@@H](CO)NC(=O)[C@@H]1C=C2c3cccc4c3c(cn4C)C[C@H]2N(C)C1 | -100% (inactive) | 
18 | Cc1cccc(C)c1NC1=NCCCS1 | -100% (inactive) | 

Row | SMILES | activity change, negative = inhibition | Potency
19 | c1ccc2c(c1)OCC(C1=NCCN1)O2 (stereo not given) |  | 6.56 µM (active)
20 | CC(C)=CCOc1c2occc2cc2ccc(=O)oc12 | -100% (inactive) | 
21 | CCCN1CCC[C@@H]2Cc3nc(N)ncc3C[C@H]21 | -100% (inactive) | 
22 | COc1ccccc1N1CCNCC1 | -100% (inactive) | 
23 | CC(O)(CS(=O)(=O)c1ccc(F)cc1)C(=O)Nc1ccc(C#N)c(C(F)(F)F)c1 (stereo not given) | -100% (inactive) | 
24 | CCCN1CCC[C@@H]2Cc3[nH]ncc3C[C@H]21 |  | inactive
25 | NCC(CC(=O)O)c1ccc(Cl)cc1 (stereo not given) | -100% (inactive) | 
26 | CCC1(C2=NCCN2)Cc2ccccc2O1 (stereo not given) | -100% (inactive) | 
27 | NN=C(N)N |  | inactive
28 | CC(CCc1ccccc1)NC(C)C(O)c1ccc(O)cc1 (stereo not given) | -100% (inactive) | 
29 | Cc1ccc(S(=O)(=O)N[C@@H](CCCCN)C(=O)CCl)cc1 | -100% (inactive) | 
30 | CC(=O)[C@H]1CC[C@H]2[C@@H]3CC[C@H]4C[C@H](O)CC[C@]4(C)[C@H]3C(=O)C[C@]12C | -100% (inactive) | 
31 | COC[C@H]1OC(=O)c2coc3c2[C@@]1(C)C1=C(C3=O)C2CCC(=O)[C@@]2(C)C[C@H]1OC(C)=O (stereo not given in full) | -100% (inactive) | 
32 | NCC(O)c1ccc(O)cc1 (stereo not given) | -100% (inactive) | 
33 | CC[C@@H](CO)NC(=O)[C@@H]1C=C2c3cccc4[nH]cc(c34)C[C@H]2N(C)C1 | -100% (inactive) | 
34 | Cc1ncc(CNC(=O)N(CCCl)N=O)c(N)n1 | -100% (inactive) | 
35 | COc1ccc(C(CN(C)C)C2(O)CCCCC2)cc1 (stereo not given) | -100% (inactive) | 

Source: PubChem BioAssay (NCATS)
